This is an account of results in PubChem BioAssay (NCI).

Experiment [1] in a line: NCI Yeast Anticancer Drug Screen. Data for the rad50 strain (AID 155).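 Further: 0% = growth of vehicle-only cultures of the same strain.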 The settings on record: S. cerevisiae rad50 strain growth inhibition, active compounds read high. The gist of the method: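 Genetically altered yeast (DNA repair pathway); compound treatment; growth inhibition vs vehicle ctrl.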
The nature of experiment [2]: NCI Yeast Anticancer Drug Screen. Data for the mec2-1 strain (AID 157). Conditions: S. cerevisiae mec2-1 strain, active compounds read high. An outline of the steps:
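Mutant yeast (mec2-1) grown with compound; growth inhibition relative to vehicle control reported.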

A short description of experiment [3]: NCI Yeast Anticancer Drug Screen. Data for the sgs1 mgt1 strain (AID 161).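 Further: 0% = growth of cultures given vehicle only.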 The settings on record: S. cerevisiae sgs1 mgt1 strain, active compounds read high. An outline of the steps:
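Percent growth inhibition was derived by comparing compound-exposed mutant yeast with vehicle-exposed cultures. The strain carries alterations in DNA damage repair.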

Experiment [4] in a line: NCI Yeast Anticancer Drug Screen. Data for the cln2 rad14 strain (AID 165).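 Further: 0% = growth equal to vehicle treated cultures.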 Conditions: S. cerevisiae cln2 rad14 strain, active compounds read high. The gist of the method: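 Readout is yeast growth inhibition versus vehicle-treated controls, using a strain with cln2 and rad14 alterations exposed to compound.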
Experiment [5] can be described thus: NCI Yeast Anticancer Drug Screen. Data for the bub3 strain (AID 167). The settings on record: S. cerevisiae bub3 mutant strain, active compounds read high. An outline of the steps: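 Yeast carrying a defined mutation is treated with each compound, and growth is compared with that of vehicle-exposed cells to give inhibition.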
Experiment [6] is described as follows: NCI Yeast Anticancer Drug Screen. Data for the mlh1 rad18 strain (AID 175). Conditions: S. cerevisiae mlh1 rad18 strain growth inhibition, active compounds read high. The gist of the method:
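Genetically defined yeast (DNA repair-deficient) exposed to compounds; growth inhibition determined relative to vehicle.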

[7] abbreviates: at 5.0 µM (retest, dose inferred, filed as 0.5).
Setting [8] is: at 50.0 µM (retest, dose inferred, filed as 5.0).

Structures are written as SMILES. Compounds without any hit were thinned out: in the full panel of roughly 79,000, 15% have a hit. Values without a mark were called inactive. The source made the active and inactive calls. No stated cut-off is given here; in the data, active means growth inhibition above about 70%; inactive means the rest.

As to `COc1cc(C2CC(C)(OC)Oc3cc4c(cc32)OCO4)cc(OC)c1O` (stereo not given), the growth inhibition in experiment [1] (setting [7]) was 1%; in experiment [1] (setting [8]), 55%; in experiment [1] (at 50.0 µM) it was 14.9%; in experiment [2] (setting [7]) it was 2%; in experiment [2] (setting [8]), 16%; in experiment [2] (at 50.0 µM), -5.5%. Also, the growth inhibition is -3% in experiment [3] (setting [7]); 50% in experiment [3] (setting [8]); 28.8% in experiment [3] (at 50.0 µM); 12% in experiment [4] (setting [7]); 37% in experiment [4] (setting [8]); 4.55% in experiment [4] (at 50.0 µM). Further, the growth inhibition in experiment [5] (setting [7]) was 10%; in experiment [5] (setting [8]) it was 55%; in experiment [5] (at 50.0 µM) it was -2.1%; in experiment [6] (setting [7]) it was 0%; in experiment [6] (setting [8]), 63%; in experiment [6] (at 50.0 µM) it was 31.2%.
With `Cc1nn(-c2ccc(Cl)cc2)c2nc(N)nc(N)c12`, the growth inhibition in experiment [1] (setting [7]) was 3%; in experiment [1] (setting [8]), 0%; in experiment [1] (at 50.0 µM) it was 30.2%; in experiment [2] (setting [7]), -3%; in experiment [2] (setting [8]) it was 11%; in experiment [2] (at 50.0 µM) it was 30.6%. Moreover, the growth inhibition is 2% in experiment [3] (setting [7]); -2% in experiment [3] (setting [8]); 34.4% in experiment [3] (at 50.0 µM); -5% in experiment [4] (setting [7]); -6% in experiment [4] (setting [8]); 62.6% in experiment [4] (at 50.0 µM). For the same compound, the growth inhibition was -1% in experiment [5] (setting [7]); 0% in experiment [5] (setting [8]); 21.2% in experiment [5] (at 50.0 µM); 0% in experiment [6] (setting [7]); 9% in experiment [6] (setting [8]); 45.4% in experiment [6] (at 50.0 µM).
On to `O=[N+]([O-])c1cccc(/C=N/Nc2ccc3ccccc3n2)c1O`, for which the growth inhibition in experiment [1] (setting [7]) is 30%; in experiment [1] (setting [8]), 20%; in experiment [1] (at 50.0 µM), 98% (active); in experiment [2] (setting [7]), 1%; in experiment [2] (setting [8]) it was -23%; in experiment [2] (at 50.0 µM) it was 98.8% (active). For the same compound, the growth inhibition in experiment [3] (setting [7]) was 26%; in experiment [3] (setting [8]) it was 24%; in experiment [3] (at 50.0 µM), 97.4% (active); in experiment [4] (setting [7]) it was 1%; in experiment [4] (setting [8]), 3%; in experiment [4] (at 50.0 µM) it was 93.3% (active). For the same compound, the growth inhibition in experiment [5] (setting [7]) is 2%; in experiment [5] (setting [8]), 7%; in experiment [5] (at 50.0 µM), 97.8% (active); in experiment [6] (setting [7]), 16%; in experiment [6] (setting [8]), 14%; in experiment [6] (at 50.0 µM) it was 97.5% (active).
`Cn1c2c(c3ccccc31)CCN(CCN1CCN(c3ccccc3)CC1)C2=O`: the growth inhibition was 30% in experiment [1] (setting [7]); 31% in experiment [1] (setting [8]); 71.9% (active) in experiment [1] (at 50.0 µM); 21% in experiment [2] (setting [7]); 29% in experiment [2] (setting [8]); 43% in experiment [2] (at 50.0 µM). Also, the growth inhibition was 28% in experiment [3] (setting [7]); 37% in experiment [3] (setting [8]); 79% (active) in experiment [3] (at 50.0 µM); 26% in experiment [4] (setting [7]); 24% in experiment [4] (setting [8]); 60.6% in experiment [4] (at 50.0 µM). For the same compound, the growth inhibition in experiment [5] (setting [7]) is 32%; in experiment [5] (setting [8]) it was 43%; in experiment [5] (at 50.0 µM), 67.5%; in experiment [6] (setting [7]), 32%; in experiment [6] (setting [8]), 35%; in experiment [6] (at 50.0 µM), 59.8%.
For `O=C1C(=O)C2CC3(CC1N2Cc1ccccc1)OCCO3`, the growth inhibition is 11% in experiment [1] (setting [7]); 95% (active) in experiment [1] (setting [8]); 98% (active) in experiment [1] (at 50.0 µM); -28% in experiment [2] (setting [7]); 79% (active) in experiment [2] (setting [8]); 96.5% (active) in experiment [2] (at 50.0 µM). The growth inhibition was 36% in experiment [3] (setting [7]); 93% (active) in experiment [3] (setting [8]); 96.9% (active) in experiment [3] (at 50.0 µM); 5% in experiment [4] (setting [7]); 43% in experiment [4] (setting [8]); 95.2% (active) in experiment [4] (at 50.0 µM). For the same compound, the growth inhibition was -10% in experiment [5] (setting [7]); 78% (active) in experiment [5] (setting [8]); 86.5% (active) in experiment [5] (at 50.0 µM); 34% in experiment [6] (setting [7]); 94% (active) in experiment [6] (setting [8]); 95.5% (active) in experiment [6] (at 50.0 µM).
For the compound `O=C1C=CC(=O)C2C3C=CC(CC3)C12` (stereo not given), the growth inhibition in experiment [1] (setting [7]) was 8%; in experiment [1] (setting [8]), 29%; in experiment [1] (at 50.0 µM), 47.1%; in experiment [2] (setting [7]) it was 20%; in experiment [2] (setting [8]), 36%; in experiment [2] (at 50.0 µM), 43.6%. The growth inhibition in experiment [3] (setting [7]) is 10%; in experiment [3] (setting [8]), 36%; in experiment [3] (at 50.0 µM), 70.1% (active); in experiment [4] (setting [7]), 14%; in experiment [4] (setting [8]), 43%; in experiment [4] (at 50.0 µM), 78.2% (active). For the same compound, the growth inhibition in experiment [5] (setting [7]) was 0%; in experiment [5] (setting [8]) it was 23%; in experiment [5] (at 50.0 µM), 92.5% (active); in experiment [6] (setting [7]) it was 11%; in experiment [6] (setting [8]) it was 39%; in experiment [6] (at 50.0 µM) it was 84.6% (active).
For `Cc1cc(C)c(N2C(=O)C=CC2=O)c(C)c1`, the growth inhibition was 98% (active) in experiment [1] (setting [7]); 98% (active) in experiment [1] (setting [8]); 99.7% (active) in experiment [1] (at 50.0 µM); 99% (active) in experiment [2] (setting [7]); 99% (active) in experiment [2] (setting [8]); 99.7% (active) in experiment [2] (at 50.0 µM). For the same compound, the growth inhibition was 99% (active) in experiment [3] (setting [7]); 98% (active) in experiment [3] (setting [8]); 99.3% (active) in experiment [3] (at 50.0 µM); 99% (active) in experiment [4] (setting [7]); 98% (active) in experiment [4] (setting [8]); 99.2% (active) in experiment [4] (at 50.0 µM). The growth inhibition in experiment [5] (setting [7]) was 99% (active); in experiment [5] (setting [8]), 98% (active); in experiment [5] (at 50.0 µM) it was 99.5% (active); in experiment [6] (setting [7]), 98% (active); in experiment [6] (setting [8]), 98% (active); in experiment [6] (at 50.0 µM), 99.3% (active).
Consider `O=C(OCc1ccccc1)C(O)c1ccccc1` (stereo not given), for which the growth inhibition was -2% in experiment [1] (setting [7]); 16% in experiment [1] (setting [8]); 24.1% in experiment [1] (at 50.0 µM); 2% in experiment [2] (setting [7]); 6% in experiment [2] (setting [8]); -7.1% in experiment [2] (at 50.0 µM). Besides, the growth inhibition in experiment [3] (setting [7]) is -1%; in experiment [3] (setting [8]), 3%; in experiment [3] (at 50.0 µM) it was -14.7%; in experiment [4] (setting [7]), -4%; in experiment [4] (setting [8]) it was 1%; in experiment [4] (at 50.0 µM), 41.1%. Further, the growth inhibition in experiment [5] (setting [7]) is -3%; in experiment [5] (setting [8]), -2%; in experiment [5] (at 50.0 µM), 18.4%; in experiment [6] (setting [7]), -1%; in experiment [6] (setting [8]), 10%; in experiment [6] (at 50.0 µM) it was 16.2%.
Regarding `O=C(Nc1c(Cl)cccc1Cl)Oc1c(Br)cc(Br)cc1Br`, the growth inhibition in experiment [1] (setting [7]) was 77% (active); in experiment [1] (setting [8]), 96% (active); in experiment [1] (at 50.0 µM), 90.3% (active); in experiment [2] (setting [7]) it was 66%; in experiment [2] (setting [8]), 94% (active); in experiment [2] (at 50.0 µM) it was 93% (active). The growth inhibition in experiment [3] (setting [7]) is 27%; in experiment [3] (setting [8]), 98% (active); in experiment [3] (at 50.0 µM) it was 93.2% (active); in experiment [4] (setting [7]) it was 25%; in experiment [4] (setting [8]), 100% (active); in experiment [4] (at 50.0 µM) it was 92.2% (active). Besides, the growth inhibition in experiment [5] (setting [7]) was 58%; in experiment [5] (setting [8]), 93% (active); in experiment [5] (at 50.0 µM), 91% (active); in experiment [6] (setting [7]), 64%; in experiment [6] (setting [8]), 98% (active); in experiment [6] (at 50.0 µM), 90.1% (active).
Consider `COc1ccc(C(C)c2cc3c(cc2OC/C(C)=N/NC(N)=O)OCO3)cc1` (stereo not given), for which the growth inhibition in experiment [1] (setting [7]) is 61%; in experiment [1] (setting [8]) it was 93% (active); in experiment [1] (at 50.0 µM), 74.4% (active); in experiment [2] (setting [7]) it was 43%; in experiment [2] (setting [8]), 99% (active); in experiment [2] (at 50.0 µM), 71.6% (active). For the same compound, the growth inhibition in experiment [3] (setting [7]) was 41%; in experiment [3] (setting [8]), 87% (active); in experiment [3] (at 50.0 µM), 82% (active); in experiment [4] (setting [7]), 19%; in experiment [4] (setting [8]), 97% (active); in experiment [4] (at 50.0 µM), 19.6%. The growth inhibition is 58% in experiment [5] (setting [7]); 99% (active) in experiment [5] (setting [8]); 88.1% (active) in experiment [5] (at 50.0 µM); 61% in experiment [6] (setting [7]); 96% (active) in experiment [6] (setting [8]); 90.3% (active) in experiment [6] (at 50.0 µM).
